Pf growth 48h = inhibits P. falciparum growth in the first generation, 48 h. P. falciparum luciferase growth in erythrocytes, 48 h. Potency, µM (top dose mostly 28.7 µM), inactives show at the top dose activity change, negative = inhibition, actives largely listed as inhibitors. hit rate 5.9% among 310,000; further: potency means the concentration at half of the fitted maximal effect; on the % scale 0 is the no-effect control and ±100 the full control effect
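Firefly luciferase activity from engineered P. falciparum reports growth; inhibitors lower the luminescent signal. Cultures contained 2% hematocrit erythrocytes at 0.1% final parasitemia.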
AMA1-RON2 inh = AMA1-RON2 (P. falciparum) interaction inhibition. AID 720542. Potency, µM (titrated, usually from 58.2 µM), without a hit: top-dose activity change, negative = inhibition, most hits filed as inhibitors. hit rate 0.2% among 360,000. AlphaScreen AMA1-biotinylated RON2 peptide binding;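 further: potency means the concentration at half of the fitted maximal effect; 0% = vehicle wells and -100% = peptide control; nearly all actives have a fitted effect of over 45% in size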
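AMA1 (3D7) with his tag at 25 nM final met compounds first, then biotinylated RON2 peptide at 25 nM; detection used donor plus acceptor beads, 10 µg/mL apiece, read by AlphaScreen after 30 min at room temperature.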
SARS PLpro yeast = blocks SARS-CoV papain-like protease in a yeast assay | S. cerevisiae expressing SARS-CoV PLpro, growth rescue | Potency, µM (series often up to 32.9 µM), for the others: top-dose activity, positive = growth rescue, most hits filed as activators | hit rate 0.19% among 330,000 | AID 485353; calls by dose curve; further: potency means the concentration at half of the fitted maximal effect; 0% is about no effect; nearly all actives have a fitted effect of over 55% in size
Pf growth 96h = P. falciparum growth inhibition at 96 hour, primary screen for plastid delayed-death inhibitors. P. falciparum luciferase reporter growth, 96 h. Potency, µM (titrated, usually from 28.7 µM), for the others: at the highest dose activity change, negative = inhibition, most hits filed as inhibitors. hit rate 6.9% among 320,000; further: potency means the concentration at half of the fitted maximal effect; on the % scale 0 is the no-effect control and ±100 the full control effect
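Readout is luminescence from an integrated firefly luciferase in P. falciparum. Red cells, 2% hematocrit and 0.05% parasitemia final, were cultured with compound through two parasite generations (96 hours) at 37 C, 5% CO2.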
CHX counter = affects cycloheximide protein synthesis inhibition readout, counter-screen; max response, %; hit rate 12% among 300,000; cell reporter, cycloheximide protein synthesis inhibition counterscreen; in the data active means max response mostly above about 13%, no sharp cut-off; inactive means mostly below about 14%; further: read at 38.3 µM for the half of the compounds with a filed dose; 0% is about no effect
Shiga toxin inh = blocks Shiga toxin action in Vero cells. Vero cells, Shiga toxin protein synthesis inhibition reporter. inhibition, % at 38.7 µM. hit rate 9.2% among 290,000. AID 2315; in the data active means inhibition mostly above about 28%, no sharp cut-off; inactive means mostly below about 43%; further: 0% is about no effect
An asterisk follows results filed as active; ? = inconclusive; . = no result given; [ ] = another dose, or the depositor's remark. Only some compounds are listed: those with a hit (about 19% of all), similar ones and a draw of the others. Unless noted, the call rests on the fitted dose curve; in most records, active means well fitted curve in the direction sought with a large enough effect; inconclusive means small, poorly fitted or top-dose-only effect, or another doubt; inactive means no such curve, though single readings can be large; an effect the other way counts as inactive or inconclusive.

SMILES | Pf growth 48h | AMA1-RON2 inh | SARS PLpro yeast | Pf growth 96h | CHX counter | Shiga toxin inh
COc1cc(/C=C/C(=O)O)cc(S(=O)(=O)Nc2ccc(S(=O)(=O)N3CCCCC3)cc2)c1OC | 30% | -21% | 5% | 37% | . | .
Nc1cc(N)c(OCC(F)(F)F)cc1OCC(F)(F)F | -22% | 72% | -5% | 0% | 2 | 7
O=C(Nc1ccc(Cl)c(NC(=O)c2cccs2)c1)c1ccco1 | 15% | 24% | -3% | -20% | 7 | -11
Cc1ccc(/C=C/C(=O)Nc2ccc(S(N)(=O)=O)cc2)o1 | 6% | -4% | 1% | -6% | 6 | -8
O=C(Nc1cc(S(=O)(=O)N2CCOCC2)ccc1N1CCCC1)c1cccnc1Cl | 1% | 0% | -1% | 16% | 4 | 15
CCc1cccc2sc(N3CCN(C(=O)c4ccc([N+](=O)[O-])o4)CC3)nc12 | 0.66µM* | ? | 6% | 0.52µM* | . | .
COc1cccc(CN2CCN(C(=O)c3cccc4ccccc34)CC2)c1OC | ? | -22% | 2% | ? | 1 | -28
CCN(c1ccccc1)S(=O)(=O)c1ccc(C(=O)Nc2ncccc2O)cc1 | ? | 79% | 4% | 5.9µM* | -3 | -6
C/C(=C\c1ccccc1)C(=O)Nc1cc(C)on1 | ? | 5% | -9% | . | 40* | 98*
COc1ccc(C(=O)CN2CCCCC2)cc1 | 37% | 11% | 0% | 17% | 28 | 32
COc1ccc(CCCc2nc3ccccc3[nH]2)cc1 | ? | -6% | 1% | ? | 22* | 70
C=C1C[C@H](O[C@@H]2O[C@H](CO)[C@@H](O)[C@H](O)[C@H]2O)[C@@H]2[C@H](OC(=O)[C@H]2C)[C@H]2[C@H](C)[C@H](O)C[C@@H]12 | . | -2% | -38% | . | . | .
Cc1cc(C(=O)NCC(=O)OCC(=O)N(C(C)C)C(C)C)ccc1[N+](=O)[O-] | 5% | 22% | 11% | 29% | -2 | -8
COc1ccc(-n2c(SCC(N)=O)nc3nc4c(cc3c2=O)COC(C)(C)C4)cc1 | 9% | 23% | 6% | 6% | -3 | 3
COc1ccc(CNC(=O)CSc2ccsc2[N+](=O)[O-])cc1 | ? | -5% | 0% | -19% | 34* | 84*
c1ccc(C(CN2CCCCC2)Oc2ccccn2)cc1 (centres undefined) | . | 14% | . | . | . | .
CCN(CC)CCNc1nc2cc(OC)c(OC)cc2c2nc(-c3ccccc3)nn12 | 1µM* | -2% | 0% | ? | -1 | -16
COc1ccc(C(=O)OCC(=O)NC2CCCC2)c(OC)c1 | 42% | 1% | -2% | 54% | 17* | 31
Cc1ccnc(NS(=O)(=O)c2ccc(NS(=O)(=O)c3ccc(Br)cc3)cc2)n1 | 7% | -3% | 10% | 7% | -6 | -11
O=C(CCc1ccccc1)Nc1cc(Cl)ccc1O | 10µM* | -4% | -17% | ? | 11 | 31
CCn1cnc2cc(NCc3ccc(Cl)cc3)ccc21 | 36% | -23% | -1% | -2% | 41* | 119*
COc1ccc(OCC(=O)NCCC2=CCCCC2)c([N+](=O)[O-])c1 | -20% | -11% | -5% | 6% | 5 | -5
NC(=S)N/N=C/c1coc2c(ccc3ccccc32)c1=O | 52% | 18% | -36% | 51% | 24* | 33
Cc1cccc(C(=O)N2CCNC(=O)C2CC(=O)Nc2cccc(Cl)c2)c1 (centres undefined) | 1% | -18% | -7% | 83% | -3 | -20
CCCOc1ccc(C(=O)NC(=S)N2CCN(c3cc4c(cc3F)c(=O)c(C(=O)O)cn4CC)CC2)cc1 | 15µM* | 63% | 2% | 7% | 0 | -5
SMILES | Pf growth 48h | AMA1-RON2 inh | SARS PLpro yeast | Pf growth 96h | CHX counter | Shiga toxin inh
Clc1ccc(OCC#CCN2CCCCCC2)cc1 | 1% | 2% | 0% | 71% | 12 | 47*
CCOC(=O)N/N=C\c1ccc(OC(=O)c2ccc3c(c2)OCO3)cc1 | -6% | -1% | -2% | 2% | 42* | 35
O=C(CNS(=O)(=O)Cc1ccccc1)NNc1ccccc1 | . | 4% | . | . | . | .
OC[C@@H](O)[C@@H](O[C@@H]1O[C@H](CO)[C@H](O)[C@H](O)[C@H]1O)[C@H](O)[C@@H](O)CO | . | 8% | . | . | . | .
Cc1ccc(C(=O)/C=C2/NC(=O)CS2)cc1 | 185% | 3% | -22% | 184% | 25* | 45*
CC(=O)c1sc(NCc2ccc(C)cc2)nc1C | 158% | 0% | -2% | 172% | 43* | 103*

Screens from PubChem.
